# High-throughput results from PubChem.
# GSTO1 inh = GSTO1 inhibition, counter-screen for RBBP9 inhibitors; P78417; recombinant GSTO1, activity-based probe fluorescence polarization; inhibition, % at 5.96 µM; actives 1.1% (n = 300,000); AID 1974;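 active = inhibition above the campaign mean inhibition plus 3 SD, cut at about 35% in these data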;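 note: 0% = GSTO1-1 with DMSO and 100% = wells lacking GSTO1-1 enzyme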
# Target sequence (P78417 whole entry, looked up): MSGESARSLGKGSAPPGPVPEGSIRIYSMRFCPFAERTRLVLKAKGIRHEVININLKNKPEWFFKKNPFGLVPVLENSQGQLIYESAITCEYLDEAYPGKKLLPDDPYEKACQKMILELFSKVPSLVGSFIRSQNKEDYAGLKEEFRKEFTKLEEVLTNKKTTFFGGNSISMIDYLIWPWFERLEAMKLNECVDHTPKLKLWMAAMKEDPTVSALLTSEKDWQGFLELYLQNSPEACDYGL
# Fam108B counter = Fam108B inhibition, counter-screen for RBBP9 inhibitors; recombinant Fam108B, FP-Rh probe fluorescence polarization; inhibition, % at 9.51 µM; actives 0.33% (n = 300,000);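 active = inhibition above the screen mean inhibition plus 3 SD, computed separately per campaign, cut at about 18% in these data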;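 note: inhibitors lower polarization as less probe binds the enzyme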
# LYPLA1 counter = counter-screen for PME1 inhibitors: inhibitors of human LYPLA1; O75608; recombinant LYPLA1, FP-Rh probe fluorescence polarization; inhibition, % at 5.9 µM; actives 0.16% (n = 320,000); AID 2174;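 active = inhibition above the mean of all tested compounds plus 3 SD, set per campaign, cut at about 14% in these data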;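 note: inhibitors block serine hydrolase probe labeling of LYPLA1 so polarization falls; 0% = enzyme with DMSO and 100% = wells lacking LYPLA1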
# PAD4 FP inh = PAD4 (human) enzyme inhibition; Q9UM07; recombinant PAD4, RCA probe fluorescence polarization; inhibition, % at 6.36 µM; actives 0.41% (n = 330,000); AID 485272;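 active = percent inhibition above a cutoff equal to the mean of all tested compounds plus 3 SD, cut at about 15% in these data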;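 note: 0% = PAD4 with RCA probe and DMSO and 100% = probe without PAD4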
# PME-1 inh = blocks human protein phosphatase methylesterase 1 | recombinant PME-1, FP-Rh probe fluorescence polarization | inhibition, % at 5.9 µM | Q9Y570 | AID 2130 | actives 0.53% (n = 320,000);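 active = inhibition above the campaign mean of all compounds plus 3 SD, cut at about 26% in these data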;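 note: competitive labeling of PME-1 active site by serine hydrolase directed probe; 0% = PME-1 with DMSO and 100% = wells lacking PME-1 enzyme; inhibitors block probe labeling so polarization falls and inhibition rises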
# LYPLA2 inh = LYPLA2 (human) inhibition in PME1 counter-screen | O95372 | recombinant LYPLA2, FP-Rh probe fluorescence polarization | inhibition, % at 5.9 µM | actives 0.38% (n = 320,000);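 active = inhibition above the screen-wide mean plus 3 SD, limit set per campaign, cut at about 26% in these data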;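 note: 0% = LYPLA2 with DMSO and 100% = wells lacking LYPLA2 enzyme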
# Target sequence (O95372 whole entry, looked up): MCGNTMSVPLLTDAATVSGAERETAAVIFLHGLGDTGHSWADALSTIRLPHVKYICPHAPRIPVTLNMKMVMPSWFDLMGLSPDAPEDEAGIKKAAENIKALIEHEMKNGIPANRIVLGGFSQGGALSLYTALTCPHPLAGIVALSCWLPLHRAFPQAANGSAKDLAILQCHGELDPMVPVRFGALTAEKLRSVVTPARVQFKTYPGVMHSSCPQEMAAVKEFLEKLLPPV
# * marks the source's active call; other numbers are inactive results; . = no result given. Shown are actives, neighbours in structure and some others; about 1.8% of the full set was active somewhere.
SMILES,GSTO1 inh,Fam108B counter,LYPLA1 counter,PAD4 FP inh,PME-1 inh,LYPLA2 inh
CCN1CCc2c(sc(NC(=O)Cc3ccccc3)c2C(N)=O)C1,0.2,-0.2,-1.6,-0.6,0.0,-3.5
O=C(NCc1ccco1)c1ccc2c(c1)C(=O)N(Cc1ccccc1)C2=O,-3.0,5.7,0.2,4.0,7.0,4.2
Oc1ccc2c(c1)C1CCCC1(N1CCOCC1)O2 (stereo not drawn),41.8*,1.6,0.2,2.7,-0.8,5.9
CS(=O)(=O)c1ccccc1C(=O)N(CCC1=CCCCC1)c1c(N)n(Cc2ccccc2)c(=O)[nH]c1=O,4.9,-0.2,-1.4,-2.4,-0.4,1.8
Nc1ccccc1SC/C=C/CSc1ccccc1N,7.5,3.4,5.6,-3.7,-0.1,3.6
CCCCn1c2ccccc2c2nnc(SCC(=O)NC3=NN=C(c4ccccc4)CS3)nc21,-9.0,1.4,2.5,21.2*,1.7,-1.3
Cc1csc(N/N=C/c2ccc(O)c([N+](=O)[O-])c2)n1,84.3*,16.6,4.4,5.1,-0.8,5.0
CC(=O)Nc1ccc(C(=O)OCC(=O)NC2CCCCCCC2)cc1,10.2,5.5,-0.6,-0.4,5.6,-2.2
CCOc1ccc(/C=C2\SC(=S)N(C(C(=O)O)c3ccccc3)C2=O)cc1OC (stereo not drawn),-4.8,2.1,1.6,-3.8,35.5*,-0.4
COc1cc(/C=C2/C(=N)N3C(=NC2=O)SN=C3S(C)(=O)=O)ccc1OS(=O)(=O)c1ccccc1,-36.8,-8.8,-5.1,-3.2,-1.9,-6.4
Fc1cccc2sc(Nc3nnc(-c4ccccc4)o3)nc12,-28.4,13.7,0.4,5.1,27.5*,4.3
CSc1ccc(CNC(=O)Cc2ccc(NC(=O)C3=C(C)OCCS3)cc2)cc1,-2.4,0.2,-2.5,-0.3,-5.0,-1.3
O=C(c1ccco1)c1coc2c1cc(O)c1ccccc12,43.2*,7.2,1.8,-4.8,11.3,-1.6
Clc1ccc(/C=N/N2CCN(Cc3ccccc3)CC2)cc1,6.3,1.8,5.4,-0.8,-1.9,4.9
O=C(Nc1ccc(N2CCCC2)cc1)c1ccc(Br)o1,11.3,8.9,-7.0,-3.9,-3.1,-1.9
O=C(N=Nc1c(O)[nH]c2ccccc12)c1cccs1,4.3,5.0,2.8,3.3,28.1*,2.4
COc1ccc(CNC(=O)CSc2nc3[nH]ncc3c(=O)n2-c2ccccc2Br)cc1,42.1*,4.5,2.4,-2.4,1.7,5.9
O=c1c2ccccc2nc(/C=C/c2c[nH]c3ccccc23)n1CCO,-3.8,4.4,-1.8,-0.8,47.0*,5.8
CCOC(=O)c1sc(/N=C/c2c(O)ccc3ccccc23)cc1C,38.8*,0.3,-1.2,1.4,2.7,3.3
COc1cccc(/C=N/Nc2ncnc3c2[nH]c2ccc(C)cc23)c1OC,37.0*,2.7,2.8,0.4,10.7,0.0
C=C1C(C(=O)N2CCOCC2)C1C(=O)N1CCOCC1 (stereo not drawn),3.4,-5.7,-0.7,-2.9,0.9,1.8
COc1ccc2nc3n(c(=O)c2c1)-c1ccccc1C(=O)NC3Cc1ccccc1 (stereo not drawn),.,.,.,-1.6,.,.
COc1ccc(C(=O)NCc2nnc(SCC(=O)Nc3cc(Cl)ccc3OC)o2)cc1,-4.0,-0.3,-4.2,-1.4,2.2,5.0
O=C(NCc1n[nH]c(=S)n1-c1cccc(Cl)c1)c1ccc(S(=O)(=O)N2CCCC2)cc1,4.4,-0.4,0.6,-1.3,-0.2,3.5
O=C(O)c1ccc(N/N=C/c2ccc(OC(=O)c3cccc(Cl)c3)cc2)cc1,13.1,2.8,-2.6,4.9,40.6*,41.2*
SMILES,GSTO1 inh,Fam108B counter,LYPLA1 counter,PAD4 FP inh,PME-1 inh,LYPLA2 inh
COc1cccc(CNCCO)c1OCc1ccccc1Cl,2.0,-0.9,-3.8,2.8,0.5,1.8
Cc1cc(/C=C2\SC(=S)NC2=O)c(C)n1C,45.7*,-2.3,-4.7,-5.9,-6.9,0.8
CC1=CC(C)(C)N(C(=O)CCl)c2cc(C)ccc21,20.4,-0.9,4.1,3.1,6.4,4.3
CC(C)(C)c1ccc(-n2ncc3c2CCCC3NC(=O)CCN2CCCC2=O)cc1 (stereo not drawn),0.1,-1.5,0.8,1.9,3.9,3.9
CCOc1cc(-c2c(C#N)c(N)nc3c2CCc2ccccc2-3)ccc1O,-24.0,-3.3,-5.0,-3.5,-3.6,4.7
CC1=NN(c2ccccc2)C(=O)C1N=Nc1cccc(O)c1 (stereo not drawn),-1.1,7.6,0.5,-5.5,28.2*,7.3
